Reference: PubChem BioAssay (Tox21)
Inconclusive results are not listed. Values without a mark were called inactive. The source made the active and inactive calls. The call rests on the fitted dose curve; in most records, active means well fitted activation curve with a large enough effect in the repeat runs; inconclusive means weak or mixed curves; inactive means flat fitted curve, though single readings scatter.

Assay: Caspase-3/7 induction in HepG2 cells by small molecules, qHTS assay (AID 1346978); further: nearly all actives have a fitted effect of over 15% in size
Conditions: HepG2 caspase-3/7 activation, Caspase-Glo luminescence, 17 h; series mostly up to 92.4 µM
Excerpt: National Center for Advancing Translational Sciences [NCATS] NIH Chemical Genomics Center [NCGC] U.S. Environmental Protection Agency [EPA] National Institutes of Environmental Health Sciences [NIEHS] National Toxicology Program [NTP] Assay overview: Apoptosis is a process of programmed cell death and plays a central role in the development of multicellular organisms. It is a highly regulated process and induces cell death by activating caspases, which are the members of cysteine aspartic acid-specific protease (caspase) family. Caspases involved in apoptosis are classified by their mechanism of action as initiator caspases (caspase-2, -8, -9 and -10) and executioner caspases (caspase-3, -6, and -7). Inhibition of apoptosis results in number of cancers, autoimmune diseases, inflammatory diseases and viral infection. To identify small molecule compounds that induce apoptosis, a homogeneous, luminescent Caspase-Glo 3/7 assay was used. Wild type HepG2 cells were used to screen Tox21 libraries for identifying caspase-3/7 activity inducers.
Assay Protocol Summary: HepG2 cells were dispensed at 2,000 per well in 5uL of culture medium into white solid bottom 1536-well plates (Corning Life Sciences, Corning, NY) using a Multidrop Combi (Thermo Scientific, Waltham, MA) dispenser. The assay plates were incubated at 37 C and 5% CO2 for 5hr, and then 23nL of compounds dissolved in DMSO and positive control were transferred using a Pintool station (Wako, San Diego, CA). The assay plates were incubated at 37C and 5% CO2 for 17hr. For caspase-3/7 activity read, 4uL of Caspase-Glo 3/7 reagent (Promega Corporation, Madison, WI) was added to each well of the assay plates using Flying Reagent Dispenser (FRD, Aurora Discovery, San Diego, CA) and incubated the assay plates at room temperature for 30min. The luminescence signal was quantified using a ViewLux plate reader (Perkin Elmer, Shelton, CT).
On the % scale 0 is the no-effect control and ±100 the full control effect.

SMILES	outcome	caspase activation
COc1cccc2sc(N)nc12	inactive	–
CCN(CC)C(=O)C1CN2CCc3cc(OC)c(OC)cc3C2CC1OC(C)=O (stereo not given)	inactive	–
c1ccccc1	inactive	–
CC(C)CCO	inactive	–
CCCCCCCCCCCCOC(C)=O	inactive	–
CO[Si](CCCCl)(OC)OC	inactive	–
C=C(C)C(=O)OC1CC(C)CC(C)(C)C1 (stereo not given)	inactive	–
Nc1ccc(S(=O)(=O)NC(=O)c2ccccc2)cc1	inactive	–
CC(C)COC(=O)CC(C(=O)OCC(C)C)S(=O)(=O)O (stereo not given)	inactive	–
C=CCCCCCCCCCCC	–	-1.35% [at 8.39 µM]
COc1ccc(OC)c(NC(=O)CC(C)=O)c1	inactive	–
COc1cc(C=O)ccc1OC(=O)C(C)C	inactive	–
C=C(C)C(=O)OC	inactive	–
CCCCCCCCCOCC1CO1 (stereo not given)	inactive	–
O=C(/C=C/c1ccccc1)NCCO	inactive	–
NS(=O)(=O)c1cc2c(cc1Cl)NC(CC1CCCC1)NS2(=O)=O (stereo not given)	inactive	–
CN(C1CCCCC1)S(=O)(=O)c1ccccc1N	inactive	–
C=CCOC(=O)c1ccc(C(=O)OCC=C)c(C(=O)OCC=C)c1	inactive	–
NC(=O)C1(N2CCCCC2)CCN(CCCC(=O)c2ccc(F)cc2)CC1	inactive	–
CNC(=O)NC	inactive	–

SMILES	outcome	caspase activation
CC(C)(CO)[C@@H](O)C(=O)NCCCO	inactive	–
O=S(=O)(O)SSS(=O)(=O)O	inactive	–
CCN(CCC#N)c1ccccc1	inactive	–
CCCCC(CC)COC(=O)c1ccccc1 (stereo not given)	inactive	–
Cc1cccc(C(=O)O)c1[N+](=O)[O-]	inactive	–
O=S1(=O)CCCC1	inactive	–
Cc1oc(=O)oc1CN1CCN(c2cc3c(cc2F)c(=O)c(C(=O)O)c2n3C(C)S2)CC1 (stereo not given)	inactive	–
O=C(COCCOCCOCC(=O)Nc1c(I)cc(I)c(C(=O)O)c1I)Nc1c(I)cc(I)c(C(=O)O)c1I	inactive	–
O=C(O)c1c(Cl)ccc(Cl)c1Cl	inactive	–
C=CCOc1cc(Cl)ccc1C(=O)NCCN(CC)CC	inactive	–
NC(=O)NC(=O)Cc1ccccc1	inactive	–
CN(C)CCOCCN(C)CCO	inactive	–
FC(F)(F)c1ccc(Cl)cc1Cl	inactive	–
CCCCOC(=O)C(=O)OCCCC	inactive	–
C[Si]1(C)N[Si](C)(C)N[Si](C)(C)N1	inactive	–
Cc1ccc(S(=O)(=O)NC(=O)NC2CCCCCCC2)cc1	inactive	–
CO/N=C(/C(=O)N[C@@H]1C(=O)N2C(C(=O)O)=C(Cn3nnc(C)n3)CS[C@H]12)c1csc(N)n1	inactive	–
CCCCCC1Nc2cc(C(F)(F)F)c(S(N)(=O)=O)cc2S(=O)(=O)N1 (stereo not given)	inactive	–
O=C(O)Cc1cccc(-c2cc(CCCCCCc3ccc(O[C@H]4O[C@H](CO)[C@@H](O)[C@H](O)[C@@H]4O)c(-c4cccc(CC(=O)O)c4)c3)ccc2O[C@H]2O[C@H](CO)[C@@H](O)[C@H](O)[C@@H]2O)c1	–	0.734% [at 0.349 µM]
CC(=O)OC(C(=O)c1ccccc1)c1ccccc1 (stereo not given)	inactive	–
